According to the supplement of paper PMC10849652:
About 7,900 targets were measured; listed, in parts, are those with a hit and a random draw of the rest. About 0.6% of all pairs of compound and target were hits.

Experiments:
Test in all cases: log2 fold change, soluble protein after heating vs DMSO (PISA); higher = thermal stabilisation; K562 cells, 10 uM, 30 min; active = over 0.2 and 3.5 SD of the protein, either way, in both replicates (recomputed)
[1] = compound: COC1=CC=C(C=C1)CN2C=CC3=C2C=C(C=C3)C(=O)NO
How it was run: (§1)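 Aliquots of K562 cells (2×10^6 cells/mL) treated with 10 μM compound for 30 min were heated for 3 min over 48°C-58°C. After pooling and extraction in PBS with 0.5% NP-40 at 4°C, soluble protein from a 21,000xg, 90 min spin was quantified by TMTpro 16plex LC-MS/MS with channel sums equalised. Thermal stability is expressed against control samples, from duplicates, as a log2 fold change.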

filanesib = compound: CON(C)C(=O)N1N=C(c2cc(F)ccc2F)S[C@@]1(CCCN)c1ccccc1 [filanesib]
How it was run: as §1

zotarolimus = compound: CO[C@H]1C[C@@H]2CC[C@@H](C)[C@@](O)(O2)C(=O)C(=O)N2CCCC[C@H]2C(=O)O[C@H]([C@H](C)C[C@@H]2CC[C@H](n3cnnn3)[C@H](OC)C2)CC(=O)[C@H](C)/C=C(\C)[C@@H](O)[C@@H](OC)C(=O)[C@H](C)C[C@H](C)/C=C/C=C/C=C/1C [zotarolimus]
How it was run: as §1

idasanutlin = compound: COc1cc(C(=O)O)ccc1NC(=O)[C@@H]1N[C@@H](CC(C)(C)C)[C@](C#N)(c2ccc(Cl)cc2F)[C@H]1c1cccc(Cl)c1F [idasanutlin]
How it was run: as §1

alisertib = compound: COc1cc(Nc2ncc3c(n2)-c2ccc(Cl)cc2C(c2c(F)cccc2OC)=NC3)ccc1C(=O)O [alisertib]
How it was run: as §1

[2] = compound: COc1cc2nc(-c3cc(F)ccc3O)nc(N[C@@H]3CNC[C@H]3C(C)(C)O)c2cc1OC
How it was run: as §1

gefitinib = compound: COc1cc2ncnc(Nc3ccc(F)c(Cl)c3)c2cc1OCCCN1CCOCC1 [gefitinib]
How it was run: as §1

[3] = compound: COc1cccc2cc(-c3nc([C@H]4CC[C@H](C(=O)O)CC4)n4ncnc(N)c34)[nH]c12
How it was run: as §1

lapatinib = compound: CS(=O)(=O)CCNCc1ccc(-c2ccc3ncnc(Nc4ccc(OCc5cccc(F)c5)c(Cl)c4)c3c2)o1 [lapatinib]
How it was run: as §1

pictilisib = compound: CS(=O)(=O)N1CCN(Cc2cc3nc(-c4cccc5[nH]ncc45)nc(N4CCOCC4)c3s2)CC1 [pictilisib]
How it was run: as §1

[4] = compound: CS(=O)(=O)c1ccc(-c2cnc(N)c(C(=O)Nc3ccccc3)n2)cc1
How it was run: as §1

crizotinib = compound: C[C@@H](Oc1cc(-c2cnn(C3CCNCC3)c2)cnc1N)c1c(Cl)ccc(F)c1Cl [crizotinib]
How it was run: as §1

[5] = compound: C[C@@H]1COCCN1C2=NC(=NC(=C2)C3(CC3)S(=O)(=O)C)C4=C5C=CNC5=CC=C4
How it was run: as §1

[6] = compound: C[C@H](C1=CC=C(C=C1)C(=O)NC2=C3C=CNC3=NC=C2)N
How it was run: as §1

duvelisib = compound: C[C@H](Nc1ncnc2nc[nH]c12)c1cc2cccc(Cl)c2c(=O)n1-c1ccccc1 [duvelisib]
How it was run: as §1

gandotinib = compound: Cc1cc(Nc2cc(CN3CCOCC3)c3nc(C)c(Cc4ccc(Cl)cc4F)n3n2)n[nH]1 [gandotinib]
How it was run: as §1

tozasertib = compound: Cc1cc(Nc2cc(N3CCN(C)CC3)nc(Sc3ccc(NC(=O)C4CC4)cc3)n2)n[nH]1 [tozasertib]
How it was run: as §1

[7] = compound: Cc1cc(SCc2sc(-c3ccc(C(F)(F)F)cc3)nc2C)ccc1OCC(=O)O
How it was run: as §1

doramapimod = compound: Cc1ccc(-n2nc(C(C)(C)C)cc2NC(=O)Nc2ccc(OCCN3CCOCC3)c3ccccc23)cc1 [doramapimod]
How it was run: as §1

ispinesib = compound: Cc1ccc(C(=O)N(CCCN)[C@@H](c2nc3cc(Cl)ccc3c(=O)n2Cc2ccccc2)C(C)C)cc1 [ispinesib]
How it was run: as §1

Measured: log2 fold change

RPS18 (UniProt P62269)
inactive: [1] -0.157 | filanesib 0.118 | zotarolimus 0.012 | idasanutlin 0.046 | alisertib -0.015 | [2] -0.021 | gefitinib -0.013 | [3] -0.109 | lapatinib 0.065 | pictilisib -0.107 | [4] -0.022 | crizotinib 0.033 | [5] -0.244 | [6] 0.222 | duvelisib -0.076 | gandotinib 0.129 | tozasertib 0.016 | [7] -0.002 | doramapimod 0.105 | ispinesib -0.074

SCCPDH (UniProt Q8NBX0)
Sequence of UniProt Q8NBX0 (Q8NBX0 whole entry, looked up): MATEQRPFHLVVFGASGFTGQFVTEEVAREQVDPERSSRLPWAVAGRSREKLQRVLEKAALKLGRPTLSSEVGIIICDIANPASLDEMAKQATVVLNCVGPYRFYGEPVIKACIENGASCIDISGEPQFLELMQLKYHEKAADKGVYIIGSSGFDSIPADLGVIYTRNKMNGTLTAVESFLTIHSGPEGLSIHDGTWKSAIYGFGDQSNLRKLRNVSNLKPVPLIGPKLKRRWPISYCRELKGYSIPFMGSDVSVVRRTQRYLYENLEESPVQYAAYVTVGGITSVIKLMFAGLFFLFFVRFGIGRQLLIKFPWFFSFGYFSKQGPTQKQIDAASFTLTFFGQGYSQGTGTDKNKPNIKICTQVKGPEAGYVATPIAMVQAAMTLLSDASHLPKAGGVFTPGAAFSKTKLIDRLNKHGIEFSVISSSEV
inactive: filanesib 0.139 | zotarolimus 0.349 | idasanutlin 0.025 | alisertib -0.058 | [2] -0.026 | gefitinib -0.016 | [3] 0.076 | lapatinib 0.015 | pictilisib 0.135 | [4] 0.074 | crizotinib 0.333 | [5] 0.058 | [6] -0.093 | duvelisib 0.068 | gandotinib 0.313 | tozasertib -0.018 | [7] 0.124 | doramapimod 0.007 | ispinesib 0.081
active: [1] 0.436

RRAGB (UniProt Q5VZM2)
Sequence of UniProt Q5VZM2 (Q5VZM2 whole entry, looked up): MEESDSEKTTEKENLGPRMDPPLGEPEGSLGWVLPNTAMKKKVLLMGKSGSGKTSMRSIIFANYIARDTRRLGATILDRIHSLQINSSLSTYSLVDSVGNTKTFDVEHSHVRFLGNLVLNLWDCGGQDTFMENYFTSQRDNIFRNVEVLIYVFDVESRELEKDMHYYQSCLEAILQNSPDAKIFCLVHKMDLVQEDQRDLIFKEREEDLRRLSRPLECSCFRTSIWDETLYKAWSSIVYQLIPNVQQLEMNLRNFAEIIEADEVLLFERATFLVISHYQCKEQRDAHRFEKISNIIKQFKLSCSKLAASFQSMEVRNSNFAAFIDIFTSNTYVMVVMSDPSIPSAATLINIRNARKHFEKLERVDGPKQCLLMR
inactive: [1] -0.018 | filanesib -0.059 | zotarolimus -0.086 | idasanutlin -0.026 | alisertib -0.054 | [2] -0.078 | gefitinib -0.003 | [3] 0.053 | lapatinib 0.042 | pictilisib 0.052 | [4] 0.016 | crizotinib -0.131 | [5] 0.01 | [6] -0.123 | duvelisib 0.01 | gandotinib -0.008 | tozasertib -0.007 | [7] -0.011 | doramapimod 0.015 | ispinesib -0.065

RBM22 (UniProt Q9NW64)
Sequence of UniProt Q9NW64 (Q9NW64 whole entry, looked up): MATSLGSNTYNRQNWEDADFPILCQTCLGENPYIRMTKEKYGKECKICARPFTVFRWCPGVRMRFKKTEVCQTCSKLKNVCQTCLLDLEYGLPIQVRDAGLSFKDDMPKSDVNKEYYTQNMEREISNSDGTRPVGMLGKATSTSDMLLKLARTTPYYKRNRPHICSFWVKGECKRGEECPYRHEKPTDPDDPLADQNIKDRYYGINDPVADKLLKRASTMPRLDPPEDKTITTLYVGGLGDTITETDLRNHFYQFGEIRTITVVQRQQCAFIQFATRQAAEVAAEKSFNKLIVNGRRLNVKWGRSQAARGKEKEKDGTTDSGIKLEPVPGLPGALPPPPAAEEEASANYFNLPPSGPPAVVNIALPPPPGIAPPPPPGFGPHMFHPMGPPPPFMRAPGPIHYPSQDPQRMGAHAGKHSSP
inactive: [1] -0.105 | filanesib 0.096 | zotarolimus 0 | idasanutlin 0.056 | alisertib -0.002 | [2] 0.021 | gefitinib -0.058 | [3] 0.083 | lapatinib 0.036 | pictilisib -0.031 | [4] -0.045 | crizotinib 0.061 | [5] -0.053 | [6] 0.121 | duvelisib -0.052 | gandotinib -0.04 | tozasertib -0.052 | [7] 0 | doramapimod -0.025 | ispinesib -0.053

SHROOM2 (UniProt Q13796)
inactive: [1] 0.417 | filanesib 0.066 | zotarolimus 0.02 | idasanutlin -0.045 | alisertib -0.027 | [2] 0.237 | gefitinib 0.056 | [3] 0.009 | lapatinib -0.188 | pictilisib 0.226 | [4] 0.093 | crizotinib 0.005 | [5] 0.013 | [6] -0.099 | duvelisib 0.059 | gandotinib 0.397 | tozasertib -0.195 | [7] -0.233 | doramapimod 0.008

RANBP2 (UniProt P49792)
Sequence of UniProt P49792 (P49792 whole entry, looked up): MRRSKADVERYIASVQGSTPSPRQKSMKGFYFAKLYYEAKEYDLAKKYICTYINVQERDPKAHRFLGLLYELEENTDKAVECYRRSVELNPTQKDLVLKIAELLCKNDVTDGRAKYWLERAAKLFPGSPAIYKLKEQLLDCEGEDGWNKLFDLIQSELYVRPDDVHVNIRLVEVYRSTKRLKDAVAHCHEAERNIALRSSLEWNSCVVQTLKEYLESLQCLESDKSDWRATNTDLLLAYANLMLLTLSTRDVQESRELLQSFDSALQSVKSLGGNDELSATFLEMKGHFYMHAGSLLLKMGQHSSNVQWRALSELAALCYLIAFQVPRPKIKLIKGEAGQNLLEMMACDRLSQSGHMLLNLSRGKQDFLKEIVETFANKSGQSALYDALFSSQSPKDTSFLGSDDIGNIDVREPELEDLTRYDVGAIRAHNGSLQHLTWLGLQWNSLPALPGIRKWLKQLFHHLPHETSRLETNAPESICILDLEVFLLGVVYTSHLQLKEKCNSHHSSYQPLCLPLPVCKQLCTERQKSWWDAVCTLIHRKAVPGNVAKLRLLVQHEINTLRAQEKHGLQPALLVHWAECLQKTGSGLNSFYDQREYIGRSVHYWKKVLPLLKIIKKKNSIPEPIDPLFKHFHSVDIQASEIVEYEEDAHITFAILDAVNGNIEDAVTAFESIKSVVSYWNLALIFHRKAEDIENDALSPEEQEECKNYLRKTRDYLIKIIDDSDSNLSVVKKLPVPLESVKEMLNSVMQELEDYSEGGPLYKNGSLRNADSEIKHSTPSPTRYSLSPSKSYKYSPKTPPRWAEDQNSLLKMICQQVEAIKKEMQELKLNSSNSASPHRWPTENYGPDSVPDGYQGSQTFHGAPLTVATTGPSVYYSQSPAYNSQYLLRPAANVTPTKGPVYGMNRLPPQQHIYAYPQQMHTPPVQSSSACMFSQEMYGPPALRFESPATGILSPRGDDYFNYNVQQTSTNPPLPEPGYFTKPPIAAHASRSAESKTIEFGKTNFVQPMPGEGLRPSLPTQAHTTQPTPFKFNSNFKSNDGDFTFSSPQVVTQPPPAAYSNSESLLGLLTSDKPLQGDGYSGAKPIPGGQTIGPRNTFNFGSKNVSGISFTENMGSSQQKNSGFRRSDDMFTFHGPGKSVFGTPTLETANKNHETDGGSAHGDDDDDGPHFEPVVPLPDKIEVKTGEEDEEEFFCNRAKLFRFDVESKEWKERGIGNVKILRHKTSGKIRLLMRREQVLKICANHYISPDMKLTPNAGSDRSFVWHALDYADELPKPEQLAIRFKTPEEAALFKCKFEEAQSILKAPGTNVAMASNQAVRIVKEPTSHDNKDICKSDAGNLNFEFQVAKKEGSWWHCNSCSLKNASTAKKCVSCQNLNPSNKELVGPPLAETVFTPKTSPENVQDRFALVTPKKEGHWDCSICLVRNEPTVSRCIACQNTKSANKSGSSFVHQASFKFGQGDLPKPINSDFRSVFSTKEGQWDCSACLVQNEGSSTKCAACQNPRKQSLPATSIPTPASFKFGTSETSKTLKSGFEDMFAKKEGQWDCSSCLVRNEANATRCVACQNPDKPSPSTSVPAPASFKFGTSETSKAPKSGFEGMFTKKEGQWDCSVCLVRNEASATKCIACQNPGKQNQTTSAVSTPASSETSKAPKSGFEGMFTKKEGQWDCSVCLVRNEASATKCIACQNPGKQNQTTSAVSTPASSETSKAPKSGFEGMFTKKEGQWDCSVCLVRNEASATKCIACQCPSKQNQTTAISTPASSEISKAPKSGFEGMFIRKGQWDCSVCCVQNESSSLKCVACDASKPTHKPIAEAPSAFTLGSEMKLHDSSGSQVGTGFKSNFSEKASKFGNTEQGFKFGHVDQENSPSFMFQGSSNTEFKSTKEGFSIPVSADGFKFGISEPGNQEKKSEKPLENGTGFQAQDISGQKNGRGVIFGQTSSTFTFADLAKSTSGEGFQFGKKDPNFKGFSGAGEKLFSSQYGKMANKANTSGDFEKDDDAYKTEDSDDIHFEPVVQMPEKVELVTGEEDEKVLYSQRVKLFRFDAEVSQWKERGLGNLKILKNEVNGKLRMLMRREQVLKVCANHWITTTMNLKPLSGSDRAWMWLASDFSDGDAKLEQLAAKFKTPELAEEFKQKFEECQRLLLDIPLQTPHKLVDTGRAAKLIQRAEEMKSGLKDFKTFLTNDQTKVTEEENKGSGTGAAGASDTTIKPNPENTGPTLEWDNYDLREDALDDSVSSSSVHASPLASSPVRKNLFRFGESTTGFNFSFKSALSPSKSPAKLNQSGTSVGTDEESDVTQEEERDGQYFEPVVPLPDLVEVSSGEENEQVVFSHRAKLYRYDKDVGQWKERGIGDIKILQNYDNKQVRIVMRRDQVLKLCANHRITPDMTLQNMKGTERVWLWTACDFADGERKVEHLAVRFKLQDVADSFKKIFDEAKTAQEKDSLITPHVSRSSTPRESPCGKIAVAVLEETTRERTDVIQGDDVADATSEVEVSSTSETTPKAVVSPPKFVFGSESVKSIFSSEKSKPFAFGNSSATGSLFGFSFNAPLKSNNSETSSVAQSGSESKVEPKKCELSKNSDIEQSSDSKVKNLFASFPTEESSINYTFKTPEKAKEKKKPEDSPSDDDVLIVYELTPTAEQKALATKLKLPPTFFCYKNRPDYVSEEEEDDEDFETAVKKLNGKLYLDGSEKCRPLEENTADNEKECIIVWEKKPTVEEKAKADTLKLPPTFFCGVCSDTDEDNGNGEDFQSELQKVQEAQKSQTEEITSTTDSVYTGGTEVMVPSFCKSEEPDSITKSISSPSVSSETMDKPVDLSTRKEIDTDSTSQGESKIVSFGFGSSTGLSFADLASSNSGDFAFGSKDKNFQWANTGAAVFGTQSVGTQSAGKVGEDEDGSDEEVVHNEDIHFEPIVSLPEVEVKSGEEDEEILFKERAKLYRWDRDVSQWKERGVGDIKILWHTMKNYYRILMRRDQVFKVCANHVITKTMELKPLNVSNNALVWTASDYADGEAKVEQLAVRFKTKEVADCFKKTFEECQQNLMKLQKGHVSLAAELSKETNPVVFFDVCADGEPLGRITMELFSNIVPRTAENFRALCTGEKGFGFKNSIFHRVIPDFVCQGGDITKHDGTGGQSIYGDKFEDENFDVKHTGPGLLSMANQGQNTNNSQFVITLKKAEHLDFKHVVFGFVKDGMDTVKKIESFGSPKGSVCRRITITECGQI
active: [1] 0.334
inactive: filanesib -0.048 | zotarolimus 0.029 | idasanutlin -0.005 | alisertib 0.079 | [2] 0.044 | gefitinib 0.05 | [3] -0.097 | lapatinib -0.07 | pictilisib -0.002 | [4] -0.016 | crizotinib 0.009 | [5] -0.011 | [6] 0.103 | duvelisib 0.065 | gandotinib -0.066 | tozasertib 0.013 | [7] -0.003 | doramapimod 0.043 | ispinesib -0.031

RHOXF2 (UniProt Q9BQY4)
inactive: [1] 0.017 | filanesib 0.013 | zotarolimus -0.039 | idasanutlin 0.02 | alisertib -0.068 | [2] -0.001 | gefitinib -0.021 | [3] 0.056 | lapatinib -0.028 | pictilisib 0.088 | [4] 0.027 | crizotinib 0.001 | [5] 0.073 | [6] 0.018 | duvelisib 0.04 | gandotinib -0.045 | tozasertib -0.029 | [7] -0.092 | doramapimod 0.008 | ispinesib 0.009

RBM39 (UniProt Q14498)
Sequence of UniProt Q14498 (Q14498 whole entry, looked up): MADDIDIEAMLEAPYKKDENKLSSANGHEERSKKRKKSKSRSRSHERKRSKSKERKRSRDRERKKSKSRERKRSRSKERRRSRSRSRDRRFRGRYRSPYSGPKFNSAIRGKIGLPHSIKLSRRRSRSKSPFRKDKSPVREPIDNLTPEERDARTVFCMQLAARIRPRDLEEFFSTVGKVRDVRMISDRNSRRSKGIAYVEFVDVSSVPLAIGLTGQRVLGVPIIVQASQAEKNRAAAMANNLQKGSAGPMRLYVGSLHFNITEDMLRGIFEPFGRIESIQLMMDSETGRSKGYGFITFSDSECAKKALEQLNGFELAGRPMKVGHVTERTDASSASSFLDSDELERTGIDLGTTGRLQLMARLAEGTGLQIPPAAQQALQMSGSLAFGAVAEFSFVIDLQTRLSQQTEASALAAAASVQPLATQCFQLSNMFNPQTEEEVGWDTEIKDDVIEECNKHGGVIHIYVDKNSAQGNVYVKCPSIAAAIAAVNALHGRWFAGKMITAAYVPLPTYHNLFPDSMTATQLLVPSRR
inactive: [1] 0.117 | filanesib 0.129 | zotarolimus -0.006 | idasanutlin 0.262 | alisertib -0.058 | [2] -0.055 | gefitinib -0.019 | [3] 0.009 | lapatinib 0.026 | pictilisib -0.014 | [4] -0.043 | crizotinib -0.114 | [5] 0.033 | [6] -0.01 | duvelisib -0.012 | gandotinib -0.052 | tozasertib 0.081 | [7] 0.036 | doramapimod -0.02 | ispinesib -0.032
